Source: PubChem BioAssay (NCI)
Compounds without any hit were thinned out: in the full panel of roughly 79,000, 15% have a hit. Values without a mark were called inactive. Calls of active or inactive are those of the source. Rule as the data show it: active = growth inhibition above about 70%; inactive = the rest.

Experiments:
[1] = NCI Yeast Anticancer Drug Screen. Data for the rad50 strain (AID 155);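 also: 0% = growth of vehicle-only cultures of the same strain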; settings: S. cerevisiae rad50 strain growth inhibition, hits give high values
Summary of the method: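 Yeast carrying a defined DNA repair defect were exposed to test compounds, and growth was compared with vehicle-treated controls to give percent inhibition.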

[2] = NCI Yeast Anticancer Drug Screen. Data for the mec2-1 strain (AID 157); settings: S. cerevisiae mec2-1 strain, hits give high values
Summary of the method: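 Readout is yeast growth inhibition, normalised to vehicle-treated controls, in the mec2-1 strain exposed to compound.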

[3] = NCI Yeast Anticancer Drug Screen. Data for the sgs1 mgt1 strain (AID 161);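 also: 0% = growth of cultures given vehicle only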; settings: S. cerevisiae sgs1 mgt1 strain, hits give high values
Summary of the method: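 Compounds are added to genetically altered yeast, and growth is compared with cultures given vehicle alone to give percent inhibition.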

[4] = NCI Yeast Anticancer Drug Screen. Data for the cln2 rad14 strain (AID 165);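 also: 0% = growth equal to vehicle treated cultures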; settings: S. cerevisiae cln2 rad14 strain, hits give high values
Summary of the method: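 Relative to vehicle controls, growth inhibition of compound-treated cln2 rad14 yeast was recorded.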

[5] = NCI Yeast Anticancer Drug Screen. Data for the mlh1 rad18 strain (AID 175); settings: S. cerevisiae mlh1 rad18 strain growth inhibition, hits give high values
Summary of the method: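 Test agents were incubated with a yeast strain of defined genotype (DNA damage repair defect). Inhibition of growth was derived by comparison with vehicle-exposed cultures.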

[6] = NCI Yeast Anticancer Drug Screen. Data for the bub3 strain (AID 167); settings: S. cerevisiae bub3 mutant strain, hits give high values
Summary of the method: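 Compounds were applied to a genetically altered yeast strain carrying a cell-cycle control defect. Growth inhibition was scored against vehicle-treated controls.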

[7] = at 5.0 µM (retest, dose inferred, filed as 0.5)
[8] = at 50.0 µM (retest, dose inferred, filed as 5.0)

Structure (SMILES)	growth inhibition [1, 7]	growth inhibition [1, 8]	growth inhibition ([1]; at 50.0 µM)	growth inhibition [2, 7]	growth inhibition [2, 8]	growth inhibition ([2]; at 50.0 µM)	growth inhibition [3, 7]	growth inhibition [3, 8]	growth inhibition ([3]; at 50.0 µM)	growth inhibition [4, 7]	growth inhibition [4, 8]	growth inhibition ([4]; at 50.0 µM)	growth inhibition [5, 7]	growth inhibition [5, 8]	growth inhibition ([5]; at 50.0 µM)	growth inhibition [6, 7]	growth inhibition [6, 8]	growth inhibition ([6]; at 50.0 µM)
CN(N(P(c1ccccc1)c1ccccc1)P(c1ccccc1)c1ccccc1)P(c1ccccc1)c1ccccc1	-1%	2%	88.7% (active)	-5%	9%	81.9% (active)	-15%	2%	88.2% (active)	2%	0%	64.2%	-14%	-17%	93.2% (active)	–	–	–
COc1c2c(cc3c1c(=O)c1ccccc1n3C)OCO2	-12%	26%	61.5%	-4%	1%	33.9%	-5%	14%	40.5%	18%	5%	-45.8%	-29%	22%	62.8%	2%	0%	25.4%
COC(=O)C1=CCC[C@H]2C1(C)CCC(C)C21CC(c2ccoc2)OC1=O (stereo partly drawn)	-8%	75% (active)	50.5%	8%	85% (active)	55.6%	10%	90% (active)	72.2% (active)	-16%	14%	28.9%	10%	87% (active)	76.2% (active)	–	–	–
Nc1c2c(=O)[nH]c(=O)c2c(N)c2c(=O)c3ccccc3c(=O)c12	36%	53%	78.2% (active)	21%	47%	35.8%	50%	72% (active)	38%	-26%	41%	34.5%	30%	59%	60.6%	21%	78% (active)	29.4%
CCCCCCCCCCCCNCCNCCN	99% (active)	95% (active)	86.7% (active)	99% (active)	100% (active)	89.7% (active)	25%	96% (active)	91% (active)	84% (active)	97% (active)	85.6% (active)	100% (active)	100% (active)	86.6% (active)	–	–	–
O=C1c2ccc(Cl)cc2C(=O)c2cc(Cl)ccc21	7%	99% (active)	91.9% (active)	11%	98% (active)	46.5%	3%	99% (active)	65.3%	-12%	99% (active)	14.3%	8%	99% (active)	77% (active)	19%	99% (active)	89.2% (active)
CCCN1CN(C(C(=O)N[C@@H]2C(=O)N3C(C(=O)O)=C(C)CSC23)c2ccccc2)CSC1=S (stereo partly drawn)	-19%	11%	33.7%	-11%	1%	-32.4%	-21%	-10%	-3.25%	-37%	-14%	44%	-13%	-12%	1.5%	-10%	-1%	-38.4%
CC(C)C1COC(c2ccc3ccccc3c2-c2c(O[Si](C)(C)C(C)(C)C)ccc3ccccc23)=N1 (stereo not drawn)	20%	20%	93.2% (active)	14%	14%	92% (active)	12%	12%	92.8% (active)	13%	13%	92.7% (active)	4%	4%	91.2% (active)	8%	8%	91.3% (active)
CCCC(Sc1ccccc1)c1ccccc1NC(C)=O (stereo not drawn)	1%	31%	85.5% (active)	0%	8%	58.9%	1%	26%	89.9% (active)	6%	33%	37%	2%	15%	67.5%	6%	41%	45.6%
Cc1ccc(S(=O)(=O)OC2C(C)OCOC(C)C2OS(=O)(=O)c2ccc(C)cc2)cc1 (stereo not drawn)	1%	0%	24.6%	-2%	-1%	11.9%	-2%	-17%	5.9%	0%	-12%	16.6%	1%	1%	-3.85%	–	–	–
CC(C)C1=CC(=O)C2=C(CCC3C(C)(C(=O)O)CCC[C@]23C)C1=O (stereo partly drawn)	7%	99% (active)	92.2% (active)	28%	99% (active)	93% (active)	20%	99% (active)	93.2% (active)	15%	99% (active)	90.7% (active)	21%	99% (active)	91.7% (active)	–	–	–
Oc1ccc(-c2nnc(-c3ccc(Cl)cc3Cl)o2)cc1	6%	80% (active)	54.6%	2%	82% (active)	50.8%	0%	85% (active)	54.2%	2%	86% (active)	74.4% (active)	-2%	76% (active)	51.8%	17%	91% (active)	47.5%
O=C1OC2(CCCCC2)OC(=O)C1=Cc1ccc([N+](=O)[O-])s1	9%	99% (active)	56.1%	6%	100% (active)	27.4%	9%	99% (active)	99.8% (active)	4%	61%	10%	14%	99% (active)	30.7%	0%	99% (active)	22.6%
O=[N+]([O-])c1ccc(CCCCc2ccc([N+](=O)[O-])cc2)cc1	-5%	-8%	-6.1%	3%	-18%	3%	2%	-9%	-1.8%	-2%	-10%	-59.9%	-10%	-16%	29%	13%	21%	7.35%
[N-]=[N+]=NC1=CC(=O)c2cccc3cccc1c23	45%	99% (active)	80.8% (active)	31%	99% (active)	86.5% (active)	65%	99% (active)	87.6% (active)	47%	98% (active)	80.1% (active)	72% (active)	99% (active)	89.5% (active)	32%	99% (active)	89% (active)
Cc1cc(S(=O)(=O)c2ccc(Cl)cc2)nc(S(=O)(=O)c2ccc(Cl)cc2)c1C#N	45%	78% (active)	82.1% (active)	43%	91% (active)	87.2% (active)	99% (active)	90% (active)	85.2% (active)	99% (active)	91% (active)	84.7% (active)	42%	89% (active)	80.2% (active)	99% (active)	83% (active)	80.4% (active)
CCC[n+]1ccc(/C=N\NC(N)=S)c2ccccc21	22%	38%	38.2%	19%	36%	-16.4%	21%	38%	6.2%	9%	34%	5.25%	17%	33%	-41.6%	–	–	–
COC(=O)CS(=O)(=O)CCS(=O)(=O)CC(=O)OC	-4%	3%	-0.4%	-2%	8%	11.9%	-1%	14%	4.65%	-1%	1%	-1.25%	-3%	11%	20.4%	-1%	15%	60.1%
CCN1CCNc2c3cc(OC)ccc3nc3c([N+](=O)[O-])ccc1c23	-10%	37%	42.2%	-19%	7%	15.2%	-9%	0%	39.8%	-2%	40%	7.8%	-41%	41%	71.7% (active)	–	–	–
[O-][n+]1c(-c2ccccc2)c(Cl)c(-c2ccccc2)n1O	4%	75% (active)	86.3% (active)	0%	94% (active)	97% (active)	4%	92% (active)	97.6% (active)	0%	53%	92.7% (active)	4%	95% (active)	97.5% (active)	8%	96% (active)	97.8% (active)
O=c1oc2c(-c3ccccc3)cccc2c(O)c1-c1ccccc1	-2%	58%	48.6%	-2%	86% (active)	60.2%	3%	87% (active)	58.9%	0%	36%	33%	0%	81% (active)	70.5% (active)	-4%	79% (active)	55%
CN(C)CC1CCc2c(ccc3ccccc23)C1=O (stereo not drawn)	8%	68%	69%	-16%	28%	66.8%	29%	76% (active)	71.1% (active)	12%	46%	39.7%	40%	78% (active)	53.8%	19%	82% (active)	58.8%
COc1ccccc1CN1CCCN(Cc2ccccc2OC)C1c1ccccc1F	2%	-2%	55.9%	-9%	-11%	43.5%	4%	8%	62.6%	1%	-1%	36.6%	16%	16%	41%	0%	-5%	78.8% (active)
O=C1C=C(Br)C(=O)C12CCc1ccccc12 (stereo not drawn)	99% (active)	99% (active)	99.7% (active)	100% (active)	99% (active)	99.8% (active)	93% (active)	100% (active)	99.5% (active)	99% (active)	99% (active)	99.3% (active)	99% (active)	99% (active)	99.5% (active)	–	–	–
CC(C)CCCOC(=O)c1cc([N+](=O)[O-])cc([N+](=O)[O-])c1	12%	30%	67.8%	2%	27%	53.1%	5%	51%	96% (active)	3%	25%	54.2%	3%	70% (active)	93.8% (active)	0%	24%	72.6% (active)
CC(=O)C(=C(I)I)c1ccccc1	-20%	71% (active)	51.6%	-21%	89% (active)	55%	-27%	93% (active)	73.7% (active)	8%	34%	30.8%	-28%	80% (active)	24.2%	–	–	–
CCCCCCCCCCC(=O)CC(=O)c1c(O)cccc1O	-14%	-1%	1.9%	-11%	5%	-0.35%	10%	5%	2.4%	0%	12%	-37.5%	-16%	16%	1.5%	12%	17%	-1.95%
Cc1ccccc1NC(=O)c1cc2cc(N=Nc3ccccc3C(=O)O)ccc2oc1=O	7%	81% (active)	91.4% (active)	-10%	65%	83.5% (active)	15%	90% (active)	96.5% (active)	9%	46%	90.3% (active)	8%	49%	96.5% (active)	7%	78% (active)	82.7% (active)
COc1ccc(COCCOCc2nc(C#N)c(N)o2)cc1	16%	8%	43.3%	13%	9%	12.1%	16%	5%	-25.1%	16%	11%	-16.8%	10%	4%	-1.6%	22%	12%	-31.7%
CC1=C(C(=O)NCc2ccccc2)C(c2ccccc2O)C(C(=O)NCc2ccccc2)=C(C)N1	27%	27%	87.3% (active)	17%	17%	85% (active)	17%	17%	79.7% (active)	13%	13%	71.4% (active)	15%	15%	78.2% (active)	7%	7%	86.4% (active)
